High-throughput results as filed in PubChem BioAssay.
RORgamma inh = qHTS for inhibitors of ROR gamma transcriptional activity; 5.4% of 310,000 active; Nuclear receptor ROR-gamma (Mus musculus), P51450; Drosophila S2 Gal4-RORgamma UAS-luciferase reporter, 20 h; Potency, µM (highest dose often 53.6 µM), without a hit: top-dose activity change, negative = inhibition, hits mostly inhibitors; AID 2551, 2010; note: nearly all actives have a fitted effect of over 60% in size
Target sequence (P51450 whole entry, looked up, the tested form may be a part): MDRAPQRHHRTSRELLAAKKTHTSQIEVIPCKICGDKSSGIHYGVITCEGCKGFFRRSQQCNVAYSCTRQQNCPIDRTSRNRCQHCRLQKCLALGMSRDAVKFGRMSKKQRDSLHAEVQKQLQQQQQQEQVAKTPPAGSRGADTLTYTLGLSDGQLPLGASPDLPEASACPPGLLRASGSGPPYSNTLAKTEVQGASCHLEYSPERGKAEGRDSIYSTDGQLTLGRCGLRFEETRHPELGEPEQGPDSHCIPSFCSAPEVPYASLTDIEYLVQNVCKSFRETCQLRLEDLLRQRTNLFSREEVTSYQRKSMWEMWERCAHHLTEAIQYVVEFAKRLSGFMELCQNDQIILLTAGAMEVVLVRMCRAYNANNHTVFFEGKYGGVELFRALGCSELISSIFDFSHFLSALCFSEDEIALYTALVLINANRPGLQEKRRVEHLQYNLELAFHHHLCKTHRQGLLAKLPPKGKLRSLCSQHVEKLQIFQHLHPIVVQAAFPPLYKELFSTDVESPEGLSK
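A Gal4/UAS one-hybrid system in insect cells: metallothionein-promoter Gal4–ROR gamma fusion plus Photinus luciferase reporter. Copper sulfate 700 uM final, 20 hr ambient incubation, luminescent detection after 10 min with reagent.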
KinaseGlo FLuc = Counterscreen for Luciferase (Kinase-Glo TM) Inhibition. AID 1379, 2008. 0.28% of 200,000 active. Potency, µM (series often up to 38.3 µM), for the others: at the top dose activity change, negative = inhibition, usual class: inhibitors. Kinase-Glo luciferase, ATP luminescence, 8 min; note: nearly all actives have a fitted effect of over 60% in size
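Light output from Kinase-Glo luciferase with luciferin and 10 uM ATP in 50 mM imidazole pH 7.2, KCl, MgCl2, Tween 20, BSA; compound pin-delivered, 8-min ambient incubation, then luminescence read.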
Gal4-VP16 FLuc = VP16 counterscreen qHTS for inhibitors of ROR gamma transcriptional activity; Potency, µM (series often up to 53.6 µM), without a hit: at the top dose activity, negative = inhibition, most hits filed as inhibitors; Drosophila S2 Gal4-VP16 UAS-luciferase, luminescence, 20 h; 3.5% of 310,000 active; AID 2546, 2010;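 note: Gal4-VP16 expression switched on by copper sulfate through the metallothionein promoter; nearly all actives have a fitted effect of over 50% in size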
An asterisk follows results filed as active; ? = inconclusive; nt = no result given; [ ] = another dose, or the depositor's remark. A selection: hits, their analogues and other compounds. The true share with any hit is near 6.4%. Calls come from the whole dose curve; as a rule, active = well fitted curve in the direction sought with a large enough effect; inconclusive = small, poorly fitted or top-dose-only effect, or another doubt; inactive = no such curve, though single readings can be large; an effect the other way counts as inactive or inconclusive. % is set by controls: 0 for no effect and ±100 for the full control effect; potency is the fitted concentration of half-maximal effect.

SMILES	RORgamma inh	KinaseGlo FLuc	Gal4-VP16 FLuc
CC(/C=N/NC(=S)Nc1cccc(S(=O)(=O)N(C)C)c1)c1ccccc1 (centres undefined)	-30%	-2%	-15%
O=C(Nc1ccccc1C(=O)N1CCCCC1)NC1CCCCC1	2%	1%	8%
CCOC(=O)c1sc2nc(C)nc(SCC(=O)N(C)C3CCS(=O)(=O)C3)c2c1C (centres undefined)	13µM*	-6%	-4%
CCNS(=O)(=O)c1ccc(CCC(=O)N2CCc3ccccc3C2)cc1	-15%[1.91 µM]	nt	2%
CCOc1ccc(Nc2c3c(nc4ncnn24)CC(C)CC3)cc1 (centres undefined)	-24%	10%	-8%
S=c1[nH]nc(-c2cc(-c3ccccc3)n[nH]2)n1/N=C/C=C/c1ccco1	?	nt	-11%
CN(CCOC(=O)/C=C/c1ccco1)Cc1ccccc1	6%	-4%	26%
Cc1c(C(=O)N/N=C/c2ccoc2)cccc1[N+](=O)[O-]	-4%	nt	?
CCN(CC(=O)NCc1ccc(F)cc1)C(=O)/C=C/c1ccc(OC)c(S(=O)(=O)NC(C)C)c1	11%	nt	1%
COc1ccc(S(=O)(=O)Nc2ccc3c(c2)OCCO3)cc1Cl	?	-2%	?
CCS(=O)(=O)Nc1ccccc1C(N)=O	19%	-2%	4%
O=C(/C=C/c1ccc(Cl)cc1)NC(=S)NN1CCCCC1c1cccnc1 (centres undefined)	2µM*	0%	?
CC(C)NC(=S)N/N=C/c1ccccc1[N+](=O)[O-]	1.8µM*	-1%	5.6µM*
Cc1ccc(NC(=O)Cc2nc(CCl)cs2)cc1	9%	-4%	18%
Cc1cc(O)c(/C=N/OCc2ccc(Cl)cc2Cl)c(=O)o1	13µM*	0%	?
O=C(Nc1nc(-c2cccc(Br)c2)cs1)Oc1ccccc1	-42%	-3%	-21%
O=C(/C=C/Nc1ccccc1Br)c1ccccn1	?	13µM*	?
Cc1cccc(NC(=S)NC(=O)c2ccco2)n1	?	-3%	?
O=C(c1ccc(COc2ccccc2Br)cc1)N1CCCCCC1	14%	-2%	-3%
NNC(=O)c1nc[nH]c1C(=O)Nc1ccccc1	-7%	nt	0%
COc1ccc(-n2c(-c3cccc(C)c3[N+](=O)[O-])n[nH]c2=S)cc1	7.9µM*	1%	-6%
O=C(N/N=C/c1cccs1)C1COc2ccccc2O1 (centres undefined)	?	-1%	?
Cc1cccc(Cc2cnc(N3C(=N)SC(C)C3=O)s2)c1 (centres undefined)	0.35µM*	1%	1.1µM*
CCCCCC(=O)N/N=C(\C)c1ccc(NC(=O)c2ccco2)cc1	-15%	-6%	-11%
COc1cc(NC(=S)NC(=O)C(C)C)ccc1NC(=O)c1cc2ccccc2o1	-23%	2%	-4%
SMILES	RORgamma inh	KinaseGlo FLuc	Gal4-VP16 FLuc
C=CCNc1nc2c(c(=O)n(C)c(=O)n2C)n1CCCCCC	?	0%	5µM*
Cc1ccc2nc(N/N=C/c3ccccc3C#N)nc(-c3ccccc3)c2c1	11µM*	4%	?
O=c1c(O)c(-c2cccc(O)c2)oc2ccccc12	?	0%	2%
COCCNc1nc(N2CCCCC2)c2cnn(C)c2n1	-13%	nt	6%
CCOC(=O)c1c(NC(=O)C(NCCN(C)C)c2ccccc2)sc2c1CCCC2 (centres undefined)	3.5µM*	nt	11µM*
O=c1c2cc(N3CCOCC3)ccc2[nH]c(=S)n1CCc1ccccc1	2µM*	nt	3.2µM*
Nc1nc(=S)[nH]c2c1C1(CCCCC1)Cc1ccccc1-2	2.2µM*	-3%	4µM*
COC(=O)c1cccnc1NC(=S)NC1CCCCC1	0.63µM*	nt	1.3µM*
COc1ccc(NC(=O)CCc2nnc3ccc(N4CCC5(CC4)OCCO5)nn23)cc1	-16%	nt	12%
O=C(O)c1ccccc1CSc1nc2ccccc2[nH]1	-11%	nt	?
CC(=O)Nc1cccc(C(=O)/C=C/c2ccc(Br)cc2)c1	?	2%	?
NCC1O[C@@H](O[C@@H]2C(O)[C@H](O[C@H]3OC(CO)C(O)C(N)C3O)[C@@H](N)C[C@H]2N)C(N)C(O)C1O (some centres undefined)	1%	-1%	2%
O=C(O)C1(C(=O)O)CCC1.[NH2-].[NH2-].[Pt+2]	6%	nt	0%
CCNS(=O)(=O)c1ccc(CCC(=O)NCc2ccc(C)cc2)cc1	28%	0%	-3%
O=C(NC(=S)Nc1cccc2[nH]ncc12)c1ccccc1	-9%	-4%	-7%
OC[C@H]1O[C@@H](O[C@@H]2OC=C[C@H]3[C@H](O)[C@@H]4O[C@]4(CO)[C@@H]23)[C@H](O)[C@@H](O)[C@@H]1O	-23%	nt	-10%
COc1cccc2nc3cc(C)c(C)cc3nc12	10µM*	nt	?
CN(C)/C=C1/C(=O)N(c2ccc([N+](=O)[O-])cc2)N=C1c1ccccc1	?	-3%	?
CCOC(=O)c1ccc(NC(=S)NN)cc1	10µM*	-12%	?
Cc1cnc(C(=O)Nc2ccccc2F)cn1	-12%	?	5%
Cc1ccc(NC(=O)CCSc2ccccc2)c(C)c1	22%	3%	10%
C(=N\n1c2ccccc2c2ccccc21)/c1ccccc1	7%	1%	6%
CC1(C)CC(=O)c2sc(NC(=O)c3ccccc3)nc2C1	56%	-15%	6%
Cc1nn2c(=O)cc(CSc3nc4ccccc4[nH]3)nc2s1	4µM*	3%	-11%
CCOc1ccc(NC(=O)CCCCn2c(=O)[nH]c3ccsc3c2=O)cc1	18%	0%	-8%
SMILES	RORgamma inh	KinaseGlo FLuc	Gal4-VP16 FLuc
Cc1cccc(C2c3[nH]c4ccccc4c3CCN2C(=O)Cc2n[nH]c(C)n2)n1 (centres undefined)	10%	3%	-7%
Cc1cccc(C(C(=O)NC2CCCCC2)N(Cc2cccnc2)C(=O)c2csnn2)c1 (centres undefined)	-8%	nt	0%
S=c1[nH]nc(COc2ccccc2)n1/N=C/C=C/c1ccco1	-42%	nt	-4%
COC(=O)c1cn(NC(=O)c2cnccn2)c(=O)c2ccccc12	13µM*	-4%	?
O=C(CSc1nc2ccccc2[nH]1)c1ccc(Cl)s1	29%	-7%	?
C=CCC1(O)CCOc2ccccc21 (centres undefined)	14%	1%	1%
O=C(N/N=C/c1cc(Br)cc(Br)c1O)c1ccncc1	4µM*	4%	-26%
CCc1nnc(NC(=O)c2ccc3nc(CC)c(CC)nc3c2)s1	6%	-1%	27%
CCOCc1c(C(=O)NC2CCCCCC2)oc2ccccc12	38%	-1%	-8%
CCCNC(=O)NC1CCCc2ccccc21 (centres undefined)	5%	0%	7%
Fc1cc(Cl)ccc1NC1=NCCCCC1	0%	nt	5%
NS(=O)(=O)c1ccc(NC(=O)CSc2nc3ccccc3nc2N2CCOCC2)cc1	?	nt	2%
O=c1cc2c(n[nH]1)-c1ccccc1CC2	-17%	nt	6%
O=[N+]([O-])c1cc(/C=N/Nc2nc3ccccc3[nH]2)c(O)cc1O	3.5µM*	-7%	3.2µM*
N#C/C(=C\c1cn(Cc2ccc(F)cc2)c2ccccc12)C(=O)NCc1ccco1	?	5%	11µM*
CCn1c(O)c(N=NC2=NC(=O)CS2)c2ccccc21	10µM*	3%	?
